From PubChem BioAssay (NCI)
This is part of a sample that, as a whole, favours compounds with a hit. Of some 83,000 tested, about 20% had one in any assay.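 Note: values are percent growth. 100 is the growth of untreated cells, values between 100 and 0 indicate rising inhibition; between -100 and 0 indicates cell death.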 Active and inactive are the calls of the source. Rule for the calls: active = growth percent below 10; inactive = the rest.

Assays:
Test in all cases: NCI-60 one-dose screen, 48 h (100 = growth as untreated, 0 = no growth, -100 = all killed)
Settings in all cases: 10 µM unless noted
HCT-15 colon = tested on: HCT-15 colon
HT29 colon = tested on: HT29 colon
SNB-75 CNS = tested on: SNB-75 CNS
SNB-19 CNS = tested on: SNB-19 CNS
U251 CNS = tested on: U251 CNS
PC-3 prostate = tested on: PC-3 prostate
SK-MEL-5 melanoma = tested on: SK-MEL-5 melanoma
UACC-62 melanoma = tested on: UACC-62 melanoma
LOX IMVI melanoma = tested on: LOX IMVI melanoma
SK-MEL-28 melanoma = tested on: SK-MEL-28 melanoma

Measured: growth

O=C1CCC23OC(C(O)c4ccccc4N12)C1C(Br)=NOC13 (stereo not given)
inactive: HCT-15 colon 97.4% | HT29 colon 106% | SNB-75 CNS 80.8% | SNB-19 CNS 108% | U251 CNS 107% | PC-3 prostate 99.2% | SK-MEL-5 melanoma 111% | UACC-62 melanoma 109% | LOX IMVI melanoma 99.7% | SK-MEL-28 melanoma 106%

O=C1NCc2ccc3c(-c4cccc(Cl)c4)c[nH]c3c21
active: HT29 colon 7.64%
inactive: HCT-15 colon 27.2% | SNB-75 CNS 13.2% | SNB-19 CNS 28.6% | U251 CNS 16.3% | PC-3 prostate 17.2% | SK-MEL-5 melanoma 31.2% | UACC-62 melanoma 27% | LOX IMVI melanoma 35% | SK-MEL-28 melanoma 62.2%

CC(=O)Oc1c2c(nc3c1c1ccccc1n3Cc1ccccc1)-c1ccccc1C2
inactive: HCT-15 colon 84.9% | HT29 colon 75.4% | SNB-75 CNS 75.7% | SNB-19 CNS 96.7% | U251 CNS 78.7% | PC-3 prostate 71.8% | SK-MEL-5 melanoma 83.7% | UACC-62 melanoma 70.2% | LOX IMVI melanoma 88.1% | SK-MEL-28 melanoma 100%

C#C[C@@]1(O)[C@@H](CO)O[C@@H](n2cnc3c(-c4ccccc4)ncnc32)[C@@H]1O
inactive: HCT-15 colon 98% | HT29 colon 101% | SNB-75 CNS 85.7% | SNB-19 CNS 112% | U251 CNS 104% | PC-3 prostate 95.5% | SK-MEL-5 melanoma 104% | UACC-62 melanoma 108% | LOX IMVI melanoma 94.6% | SK-MEL-28 melanoma 111%

Cc1cccc(NC(=O)c2sc3nc4c(cc3c2N)CN(Cc2ccccc2)CC4)c1C
active: HT29 colon 9.33%
inactive: HCT-15 colon 29.6% | SNB-75 CNS 13.5% | SNB-19 CNS 34.3% | U251 CNS 25.4% | PC-3 prostate 32.2% | SK-MEL-5 melanoma 39.7% | UACC-62 melanoma 42.8% | LOX IMVI melanoma 44% | SK-MEL-28 melanoma 68.2%

Cc1[nH]c2ncnc(Oc3ccc(NC(=O)Nc4ccc(Cl)c(C(F)(F)F)c4)cc3)c2c1C
inactive: HCT-15 colon 48.3% | HT29 colon 50.2% | SNB-75 CNS 88.1% | SNB-19 CNS 73.4% | U251 CNS 52.5% | PC-3 prostate 35% | SK-MEL-5 melanoma 65.9% | UACC-62 melanoma 55.8% | LOX IMVI melanoma 43.4% | SK-MEL-28 melanoma 59.7%

COc1ccc(Nc2cc(NC(=O)CNc3cc(OC)c(Cl)c(OC)c3Cl)ncn2)cc1
inactive: HCT-15 colon 73.5% | HT29 colon 80.9% | SNB-75 CNS 81.3% | SNB-19 CNS 96.8% | U251 CNS 88.5% | PC-3 prostate 57.9% | SK-MEL-5 melanoma 85.1% | UACC-62 melanoma 62.8% | LOX IMVI melanoma 57.2% | SK-MEL-28 melanoma 84.7%

Cc1cccc(C)c1Nc1nnc(-c2ccc(F)cc2)o1
inactive: HCT-15 colon 110% | HT29 colon 111% | SNB-75 CNS 80.2% | SNB-19 CNS 104% | U251 CNS 104% | PC-3 prostate 98.6% | SK-MEL-5 melanoma 98.9% | UACC-62 melanoma 103% | LOX IMVI melanoma 95.1% | SK-MEL-28 melanoma 100%

CCCCCCC/C=C/[C@H]1O[C@]23C(=O)C[C@@]4(C[C@@H](OC5OC(CO)C(O)C(O)C5O)C[C@@H]4[C@H]2C=C1C)OC3=O (stereo not given in full)
active: HCT-15 colon -5.27% | HT29 colon 0.865% | U251 CNS -2.96% | SK-MEL-5 melanoma 8.74% | LOX IMVI melanoma -67.7% | SK-MEL-28 melanoma -5.61%
inactive: SNB-75 CNS 70.6% | SNB-19 CNS 21.2% | PC-3 prostate 21% | UACC-62 melanoma 14.2%

O=C(O)CCNC1CCCCC1
inactive: HCT-15 colon 99.4% | HT29 colon 106% | SNB-75 CNS 90.3% | SNB-19 CNS 91.2% | U251 CNS 94.2% | PC-3 prostate 94.8% | SK-MEL-5 melanoma 108% | UACC-62 melanoma 100% | LOX IMVI melanoma 94.1% | SK-MEL-28 melanoma 100%

CC(C)CSc1nc(Nc2ccccc2)c(C#N)c(-c2ccc(F)cc2)n1
inactive: HCT-15 colon 67.4% | HT29 colon 50.7% | PC-3 prostate 47.7% | SK-MEL-5 melanoma 80.5% | UACC-62 melanoma 70.9% | SK-MEL-28 melanoma 84.5%
active: SNB-75 CNS -16.2% | SNB-19 CNS 5.61% | U251 CNS -32.5% | LOX IMVI melanoma 4.45%

Nc1c(C(=O)Nc2ccccn2)sc2nc3c(cc12)CCCCCC3
active: HT29 colon 3.49% | SNB-75 CNS -1.5% | SK-MEL-5 melanoma 9.47%
inactive: HCT-15 colon 20.2% | SNB-19 CNS 22.3% | U251 CNS 16% | PC-3 prostate 20.9% | UACC-62 melanoma 24.8% | LOX IMVI melanoma 36.2% | SK-MEL-28 melanoma 51.2%

c1ccc(-c2n(Cc3ccc4ccccc4n3)cc[n+]2Cc2ccc3ccccc3n2)cc1
active: SNB-19 CNS 8.24% | SK-MEL-5 melanoma -73.4% | UACC-62 melanoma -10.3%
inactive: HCT-15 colon 102% | HT29 colon 22.8% | SNB-75 CNS 42.6% | U251 CNS 14.7% | PC-3 prostate 27% | LOX IMVI melanoma 19.5% | SK-MEL-28 melanoma 24.5%

CO[C@@]12C=C[C@@]34CCC(=O)N3c3ccccc3[C@@H](O1)C4C2
inactive: HCT-15 colon 104% | HT29 colon 101% | SNB-75 CNS 90.5% | SNB-19 CNS 99.1% | U251 CNS 99.7% | PC-3 prostate 100% | SK-MEL-5 melanoma 104% | UACC-62 melanoma 94.5% | LOX IMVI melanoma 96.9% | SK-MEL-28 melanoma 113%

Nc1c(C(=O)Nc2ccccc2)sc2nc3c(cc12)CN(C(=O)OCc1ccccc1)CC3
inactive: HCT-15 colon 37.3% | HT29 colon 15.7% | SNB-75 CNS 49.6% | SNB-19 CNS 56.1% | U251 CNS 37.8% | PC-3 prostate 46% | SK-MEL-5 melanoma 36% | UACC-62 melanoma 43% | LOX IMVI melanoma 40.8% | SK-MEL-28 melanoma 62.3%

CCOC(=O)c1c(C)nc2c(c1N)/C(=C/c1ccc[nH]1)C(=O)N2Cc1ccc(C(F)(F)F)cc1
inactive: HCT-15 colon 68.8% | HT29 colon 70% | SNB-75 CNS 25.3% | SNB-19 CNS 36.3% | U251 CNS 25.2% | PC-3 prostate 52.1% | SK-MEL-5 melanoma 82.2% | UACC-62 melanoma 81.8% | LOX IMVI melanoma 56.7% | SK-MEL-28 melanoma 89.6%

c1ccc(-c2cn3ccnc3c(-c3ccc4c(c3)ncn4C3CCCCC3)n2)cc1
inactive: HCT-15 colon 80.9% | HT29 colon 90.8% | SNB-75 CNS 94.4% | SNB-19 CNS 98.3% | U251 CNS 95.6% | PC-3 prostate 86.5% | SK-MEL-5 melanoma 94.3% | UACC-62 melanoma 98% | LOX IMVI melanoma 95.1% | SK-MEL-28 melanoma 111%

Cn1nc(C(F)(F)F)c(-c2cc(C(F)(F)F)cc(C(F)(F)F)c2)c1-c1ccc(OCc2ccc(Cl)cc2)cc1O
inactive: SNB-19 CNS 22.6% | PC-3 prostate 10.7% | SK-MEL-28 melanoma 28%
active: HCT-15 colon 7.5% | HT29 colon 3.77% | SNB-75 CNS 4.92% | U251 CNS 6.17% | SK-MEL-5 melanoma -36.6% | UACC-62 melanoma 3.02% | LOX IMVI melanoma 6.23%

COc1ccc(/C=C(/C(=O)N2CCCC2)c2cc(OC)c(OC)c(OC)c2)cc1
inactive: HCT-15 colon 39.6% | HT29 colon 11.6% | SNB-75 CNS 32% | SNB-19 CNS 46.8% | U251 CNS 25.1% | PC-3 prostate 26.3% | SK-MEL-5 melanoma 15% | UACC-62 melanoma 44.1% | LOX IMVI melanoma 54.2% | SK-MEL-28 melanoma 73.9%

C=C(C)[C@@H]1CC[C@]2(C(=O)NCCCO)CC[C@]3(C)[C@H](CC[C@@H]4[C@@]5(C)CCCNC(C)(C)[C@@H]5CC[C@]43C)[C@@H]12
inactive: HCT-15 colon 68.6% | SNB-75 CNS 72.2% | SNB-19 CNS 85.4% | U251 CNS 53.7% | PC-3 prostate 49.2% | SK-MEL-5 melanoma 13% | UACC-62 melanoma 83.8% | LOX IMVI melanoma 78.7% | SK-MEL-28 melanoma 51.3%
active: HT29 colon 7.18%

CCCCN(CCCC)CC(CN(CC)CC)OC(=O)Nc1ccccc1 (stereo not given)
inactive: HCT-15 colon 63.4% | HT29 colon 37.1% | SNB-75 CNS 78.3% | SNB-19 CNS 107% | U251 CNS 96.8% | PC-3 prostate 89.6% | SK-MEL-5 melanoma 100% | UACC-62 melanoma 111% | LOX IMVI melanoma 87.7% | SK-MEL-28 melanoma 105%

Nc1c(C(=O)Nc2ccccn2)sc2nc3c(cc12)CCCC3
inactive: HCT-15 colon 27.4% | HT29 colon 21.7% | SNB-75 CNS 38.1% | SNB-19 CNS 45.7% | U251 CNS 33.2% | PC-3 prostate 64.9% | SK-MEL-5 melanoma 26.3% | UACC-62 melanoma 41.2% | LOX IMVI melanoma 41.5% | SK-MEL-28 melanoma 64.8%

COc1cc(C2=NN(c3ccccc3)C(c3cccc(Nc4ccnc5cc(C(F)(F)F)ccc45)c3)C2)cc(OC)c1OC (stereo not given)
inactive: HCT-15 colon 78.1% | HT29 colon 71% | SNB-75 CNS 106% | SNB-19 CNS 92.8% | U251 CNS 95.5% | PC-3 prostate 72.4% | SK-MEL-5 melanoma 89.8% | UACC-62 melanoma 83.5% | LOX IMVI melanoma 81.9% | SK-MEL-28 melanoma 100%

COc1ccc(-c2[nH]c3ccc(OC)cc3c2C=C(C#N)C#N)cc1
inactive: HCT-15 colon 38.6% | HT29 colon 15% | SNB-75 CNS 21.3% | SNB-19 CNS 76.2% | U251 CNS 35.7% | PC-3 prostate 21.7% | SK-MEL-5 melanoma 15.5% | UACC-62 melanoma 33.1% | LOX IMVI melanoma 63% | SK-MEL-28 melanoma 54.2%

COc1cccc2c1-c1ccccc1C2=O
active: SK-MEL-5 melanoma 9.97%
inactive: HCT-15 colon 33.3% | HT29 colon 17.5% | SNB-75 CNS 18.1% | SNB-19 CNS 29% | U251 CNS 17.8% | PC-3 prostate 28.1% | UACC-62 melanoma 33.3% | LOX IMVI melanoma 40.3% | SK-MEL-28 melanoma 47.9%

CC(C)C1=C[C@@]23CC[C@H]4[C@](C)(COCCC#N)CCC[C@]4(C)[C@H]2C[C@@H]1[C@@H]1[C@H]3[C@@H](OCCC#N)CC[C@@H]1OCCC#N
active: PC-3 prostate 9.6%
inactive: HCT-15 colon 22.8% | HT29 colon 12.1% | SNB-75 CNS 80.3% | SNB-19 CNS 50.3% | U251 CNS 29.1% | SK-MEL-5 melanoma 39.1% | UACC-62 melanoma 45.3% | LOX IMVI melanoma 40.1% | SK-MEL-28 melanoma 48.7%
